Compounds with a hit are over-represented: about 1.4% of the library has one in this group of screens.
UHRF1 MBD2 ctr: human UHRF1 methylated DNA binding inhibitors; Q96T88; UHRF1 binding to methylated oligo, TR-FRET; inhibition, % at 4.4 µM; actives 0.75% (n = 370,000); AID 687016;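 note: UHRF1 SRA domain binding a hemimethylated CpG hairpin DNA probe; 0% = median of test compound wells and 100% = reference inhibitor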
Target sequence (Q96T88 whole entry, looked up, the tested form may be a part): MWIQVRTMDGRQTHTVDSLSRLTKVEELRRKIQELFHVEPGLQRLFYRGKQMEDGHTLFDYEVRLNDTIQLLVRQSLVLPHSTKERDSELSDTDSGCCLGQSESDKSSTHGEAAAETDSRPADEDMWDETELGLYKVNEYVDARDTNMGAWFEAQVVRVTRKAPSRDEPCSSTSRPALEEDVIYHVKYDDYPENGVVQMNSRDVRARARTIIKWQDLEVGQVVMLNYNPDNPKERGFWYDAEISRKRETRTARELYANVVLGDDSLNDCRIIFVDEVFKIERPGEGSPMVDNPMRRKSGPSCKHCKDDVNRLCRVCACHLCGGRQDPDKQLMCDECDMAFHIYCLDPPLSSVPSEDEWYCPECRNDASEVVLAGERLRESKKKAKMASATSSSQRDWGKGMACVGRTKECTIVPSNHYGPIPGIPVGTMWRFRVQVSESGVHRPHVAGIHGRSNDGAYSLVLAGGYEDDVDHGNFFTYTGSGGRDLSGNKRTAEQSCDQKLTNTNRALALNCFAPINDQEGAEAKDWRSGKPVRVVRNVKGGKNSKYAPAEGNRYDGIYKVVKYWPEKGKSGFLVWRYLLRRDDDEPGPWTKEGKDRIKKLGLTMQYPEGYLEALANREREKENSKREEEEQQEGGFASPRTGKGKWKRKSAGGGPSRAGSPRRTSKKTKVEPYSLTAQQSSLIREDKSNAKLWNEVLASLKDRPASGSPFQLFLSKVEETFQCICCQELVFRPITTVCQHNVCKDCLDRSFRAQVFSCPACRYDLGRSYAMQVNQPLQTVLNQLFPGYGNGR
LEDGF integ inh: blocks HIV-1 LEDGF/p75-dependent DNA integration; TR-FRET IN-LEDGF/p75 DNA integration, Eu/Cy5; inhibition, % at 3.7 µM; actives 0.64% (n = 370,000);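 active = inhibition above the screen-wide mean plus 3 SD, cut at about 13% in these data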;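 note: signal is the Cy5 over europium emission ratio at 671 and 618 nm; 0% = plate median of compound wells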
MBD2 inh: MBD2-methylated oligo binding inhibition; TR-FRET, MBD2 binding to methylated oligonucleotide; AID 686964; Q9UBB5; actives 0.31% (n = 370,000); inhibition, % at 4.4 µM; in the data active = inhibition above about 13%
CASP6 VEID inh: blocks human caspase-6 cleavage activity | purified caspase-6, Z-VEID-R110 cleavage fluorescence | inhibition, % at 12.5 µM | P55212 | actives 0.53% (n = 350,000);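 active = mean inhibition across replicates at least about 35%, with every replicate also reaching that limit, limit read from the data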;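 note: 0% = median of neutral control wells and 100% = no fluorescence left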
UHRF1 ctr MBD2: UHRF1 methyl-oligo binding inhibition as MBD2 counter-screen; shares compounds with MBD2 inh; UHRF1 binding to methylated oligonucleotide, TR-FRET; inhibition, % at 4.4 µM; actives 25% (n = 1,000); AID 720530;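 note: UHRF1 SRA domain binding a labeled hemimethylated CpG hairpin DNA; 0% = vehicle only and 100% = reference inhibitor with vehicle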
MBD2 confirm: MBD2-DBD methyl-DNA binding inhibition, TR-FRET confirmation | shares compounds with MBD2 inh | TR-FRET MBD2-DBD binding to methylated oligonucleotide | inhibition, % at 4.4 µM | actives 26% (n = 1,000); in the data active = inhibition above about 14%
IN multimer act: activates HIV-1 integrase multimerization in LEDGF counter-screen | shares compounds with LEDGF integ inh | TR-FRET HIV-1 integrase multimerization, biochemical | activation, % at 7.7 µM | actives 17% (n = 2,000) | AID 1053131; in the data active = activation above about 8.9%
TR-FRET interf: counter-screen for LEDGF/p75 integration inhibitors: TR-FRET optical interference; shares compounds with LEDGF integ inh; TR-FRET optical interference counterscreen, HIV-1 IN multimerization; inhibition, % at 7.7 µM; 2,000 tested, under 10 active;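 active = inhibition above the mean over all tested compounds plus 3 SD, which no compound reached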;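 note: 0% = integrase with antibodies and DMSO and 100% = antibodies without integrase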
LEDGF integ conf: confirmation of HIV-1 LEDGF/p75-dependent integration inhibitors; shares compounds with LEDGF integ inh; TR-FRET LEDGF/p75-dependent HIV-1 integration, biochemical; inhibition, % at 3.7 µM; actives 36% (n = 2,000); in the data active = inhibition above about 14%
Numbers without * were called inactive; . = not tested or not shown. Cut-off read from the data, not from the text of the source, unless noted: active = inhibition above about 21%; inactive = the rest.

SMILES	UHRF1 MBD2 ctr	LEDGF integ inh	MBD2 inh	CASP6 VEID inh	UHRF1 ctr MBD2	MBD2 confirm	IN multimer act	TR-FRET interf	LEDGF integ conf
Cc1nc2ccccc2c(=O)n1/N=C/c1ccc(O)c(O)c1O	37*	61*	27*	19	3	0	18*	-93	80*
Clc1ccccc1Nc1nc(NCc2ccccc2)nc2ccsc12	-2	0	0	2	.	.	.	.	.
COc1ccc(NC(=O)c2cccs2)cc1C(=O)N1CCN(c2ccccc2)CC1	1	-2	24*	3	9	2	.	.	.
C[C@@H]1CCCCO[C@@H](CN(C)C(=O)NC2CCCCC2)[C@@H](C)CN([C@@H](C)CO)C(=O)c2cc(NS(=O)(=O)c3ccc(F)cc3)ccc2O1	.	.	.	1	.	.	.	.	.
C[C@H]1CN([C@@H](C)CO)C(=O)c2cc(NC(=O)CCN3CCOCC3)ccc2O[C@@H]1CN(C)S(=O)(=O)c1ccc(Cl)cc1	.	.	.	0	.	.	.	.	.
C#CCOc1ccc(/C=C2/C(=O)N(c3cccc(C(=O)O)c3)N=C2C)cc1OC	7	-1	-3	34	.	.	.	.	.
NC(=O)COC(=O)c1cc(Cl)cc(Cl)c1N	5	-9	32*	-1	3	2	.	.	.
CCC(=O)N1C[C@@H](C)[C@@H](OC)CN(C)C(=O)c2ccc(NC(=O)NC(C)C)cc2OC[C@@H]1C	.	.	.	0	.	.	.	.	.
O=C(C[C@@H]1CC[C@H](NS(=O)(=O)c2ccccc2)[C@H](CO)O1)N1CCc2ccccc2C1	.	.	.	-2	.	.	.	.	.
COc1cccc(-n2c(SCC(=O)NCCc3ccccc3)nnc2-c2ccoc2C)c1	28*	14*	17*	.	3	4	-2	10	-7
COc1ccc(NC(=O)N(C)C[C@H]2Oc3ncc(C#CCN(C)C)cc3C(=O)N([C@@H](C)CO)C[C@@H]2C)cc1	.	.	.	-42	.	.	.	.	.
CC(=O)N1[C@@H]2c3cccc(=O)n3C[C@@H]2[C@@H](CO)[C@@H]1C(=O)N[C@@H](C)c1ccccc1	.	.	.	1	.	.	.	.	.
Cc1noc(C)c1NC(=O)N(C)C[C@H]1Oc2c(NS(C)(=O)=O)cccc2C(=O)N([C@@H](C)CO)C[C@H]1C	.	.	.	-2	.	.	.	.	.
O=C(Cc1ccccc1)N1CC[C@@H]2[C@H]1c1cc(C#Cc3ccccc3)ccc1N[C@@H]2CO	.	.	.	-1	.	.	.	.	.
CCOC(=O)c1c(NC(=O)C2CCCCC2)sc2c1CCN(C(C)C)C2	2	0	16*	1	5	5	.	.	.
CC1=NN(c2cccc(C(=O)O)c2)C(=O)/C1=C\C=C\c1ccco1	94*	78*	70*	.	94*	56*	46*	-232	72*
C=CC(=O)N1C/C(=C/c2ccc(F)cc2)C(=O)/C(=C\c2ccc(F)cc2)C1	40*	14*	15*	78*	25*	15*	11*	-54	18*
CCCNC(=O)C[C@@H]1CC[C@@H]2[C@H](COC[C@@H](O)CN2Cc2ccc(Cl)c(Cl)c2)O1	.	.	.	0	.	.	.	.	.
COc1ccc(C#Cc2ccc3c(c2)O[C@@H](CN(C)C(=O)c2ccccn2)[C@H](C)CN([C@@H](C)CO)S3(=O)=O)cc1	.	.	.	-2	.	.	.	.	.
Cc1ccc(/C=C2/C(=O)c3ccc(C(=O)O)cc3C2=O)o1	78*	69*	22*	30	40*	2	25*	-88	58*
C[C@@H]1CCCCO[C@@H](CN(C)Cc2ccncc2)[C@H](C)CN([C@H](C)CO)C(=O)c2cc(NS(=O)(=O)c3cn(C)cn3)ccc2O1	.	.	.	1	.	.	.	.	.
CC(C)[C@H](NC(=O)C1CCN(S(=O)(=O)c2ccc(F)cc2)CC1)C(=O)N1CCCC1	3	2	1	-3	.	.	.	.	.
NC(=O)C1=C[C@@H](c2csc3ccccc23)C[C@@H](OCCCCO)O1	-5	4	15*	-3	0	1	.	.	.
Cc1ccc(C)n1/N=C1/NC(=O)CS1	76*	58*	39*	.	48*	17*	3	-15	66*
COc1cccc(C(=O)Nc2ccc3c(c2)OC[C@H](C)N(CC2CC2)C[C@@H](C)[C@@H](OC)CN(C)C3=O)c1	.	.	.	0	.	.	.	.	.
SMILES	UHRF1 MBD2 ctr	LEDGF integ inh	MBD2 inh	CASP6 VEID inh	UHRF1 ctr MBD2	MBD2 confirm	IN multimer act	TR-FRET interf	LEDGF integ conf
CCOc1cccc(/C=N/NC(=O)CC2C(=O)NN=C2C)c1O (configuration not stated)	-2	-5	-4	-1	.	.	.	.	.
COc1cc(/C=C2/C(=O)N(c3ccc(C(=O)O)cc3)N=C2C)cc(OC)c1O	2	1	-8	10	.	.	.	.	.
O=S(=O)(c1cc(O)ccc1O)c1cccc2c(S(=O)(=O)c3cc(O)ccc3O)cccc12	33*	16*	20*	.	37*	17*	22*	-109	41*
O=C(CN1C(=O)/C(=C/c2ccco2)SC1=S)Nc1ccc(C(=O)O)c(O)c1	79*	90*	20*	73*	26*	7	.	.	.
O=C1NC2=C(C(=O)CCC2)C(c2ccc([N+](=O)[O-])cc2)N1 (configuration not stated)	0	-1	5	.	.	.	.	.	.
O=C(/C=C/c1ccco1)NC(=S)Nc1ccc(C(=O)O)cc1	87*	63*	48*	44*	75*	30*	37*	-133	53*
CCCCn1nnnc1C1(C)CCC(=O)N1CCCn1ccnc1 (configuration not stated)	17	16*	14*	15	17	16*	4	-13	7
CCCCOc1ccc(C(=O)Nc2ccc(N3CCN(C(=O)C(C)C)CC3)cc2)cc1	-2	0	33*	.	8	4	.	.	.
CCc1ccc(S(=O)(=O)Nc2ccc(-c3ccc4nnc(C)n4n3)cc2)s1	-1	-3	-1	8	.	.	.	.	.
C[C@@H]1CN([C@@H](C)CO)C(=O)c2cc(NS(C)(=O)=O)ccc2O[C@H]1CN(C)Cc1ccc(-c2ccccc2)cc1	.	.	.	1	.	.	.	.	.
C[C@@H]1CN([C@H](C)CO)C(=O)c2cc(C#C[C@@H](C)O)cnc2O[C@@H]1CN(C)Cc1ccc(-c2ccccc2)cc1	.	.	.	2	.	.	.	.	.
COc1ccc(Cc2c(-c3ccc(OC)c(OC)c3)nc3c(C)cc(Br)cn23)c(C)c1	13	-4	4	0	.	.	.	.	.
Cc1nn2c(-c3ccc(Cl)cc3)nnc2s1	-16	0	14*	.	4	5	.	.	.

Source: PubChem
